# Pin1 inhibitor: blocks the human prolyl isomerase Pin1. AID 504891. Q13526. Pin1 FP peptide displacement, HiFluor488, 10 min. Potency, µM (top dose mostly 115 µM), without a hit: at the top dose activity, negative = inhibition, actives largely listed as inhibitors. 390,000 compounds, 0.009% hits; active means well fitted inhibition curve with a large enough effect in the polarisation, with a control signal flat, not every such curve was filed as active; inconclusive means small, poorly fitted or top-dose-only effect, or effect the other way, or a change in a side signal; inactive means no such curve, though single readings can be large or run the other way; the % refers to the polarisation; further: on the % scale 0 is the no-effect control and ±100 the full control effect
# Target sequence (Q13526 whole entry, looked up): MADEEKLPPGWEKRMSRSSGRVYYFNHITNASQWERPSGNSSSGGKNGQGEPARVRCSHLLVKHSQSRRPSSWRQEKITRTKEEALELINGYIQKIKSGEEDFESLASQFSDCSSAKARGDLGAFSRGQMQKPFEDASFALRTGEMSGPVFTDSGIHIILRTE
# Tb PFK block: T. brucei PFK enzyme inhibition | O15648 | T. brucei PFK, ADP-Glo luminescence | Potency, µM (titrated, usually from 57.5 µM), for the others: top-dose activity, negative = inhibition, most hits filed as inhibitors | 330,000 compounds, 0.17% hits | AID 485367;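 further: 0% = uninhibited 1x PFK enzyme wells and -100% = no-enzyme wells; nearly all actives have a fitted effect of over 60% in size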
# Target sequence (O15648 whole entry, looked up): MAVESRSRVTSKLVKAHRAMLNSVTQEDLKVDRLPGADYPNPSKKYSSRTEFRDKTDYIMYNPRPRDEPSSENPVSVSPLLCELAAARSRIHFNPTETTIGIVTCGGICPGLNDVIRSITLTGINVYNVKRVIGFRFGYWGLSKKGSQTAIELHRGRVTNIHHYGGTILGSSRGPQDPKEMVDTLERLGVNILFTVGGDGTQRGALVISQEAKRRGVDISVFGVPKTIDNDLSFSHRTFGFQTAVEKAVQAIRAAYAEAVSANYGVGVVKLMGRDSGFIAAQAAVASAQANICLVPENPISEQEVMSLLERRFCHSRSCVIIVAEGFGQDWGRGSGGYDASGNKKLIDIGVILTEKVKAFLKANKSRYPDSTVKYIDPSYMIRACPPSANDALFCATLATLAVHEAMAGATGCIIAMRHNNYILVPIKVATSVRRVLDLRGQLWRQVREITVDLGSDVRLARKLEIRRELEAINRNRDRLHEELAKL
#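 ADP-Glo luminescence quantified ADP after 45 min at room temperature, with 1.25 nM T. brucei PFK, 0.1 mM ATP and 0.5 mM fructose-6-phosphate in pH 8.0 TEA buffer. qHTS titrations up to 57 µM; curves classified by quality.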
# PGK inhibitor: blocks T. brucei phosphoglycerate kinase; Potency, µM (doses to about 57.5 µM), for the others: at the highest dose activity change, negative = inhibition, actives largely listed as inhibitors; PGK/GAPDH coupled, Kinase-Glo luminescence, 60 min; 380,000 compounds, 0.043% hits; further: on the % scale 0 is the no-effect control and ±100 the full control effect; nearly all actives have a fitted effect of over 60% in size
#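 Recombinant glycosomal PGK reaction used 1,3-bisphosphoglycerate generated in-well by GAPDH (100nM final) in 100mM TEA pH 7.6, 5mM MgCl2, 0.01% Tween-20. After 60 minutes at room temperature, ATP was read by Kinase-Glo Plus luminescence end-point.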
# GLP1R inv ag: acts as inverse agonist at human GLP-1 receptor | P43220 | HEK293 GLP-1R CRE-luciferase, luminescence, 24 h; GLP-1R form is constitutively active | Potency, µM (top dose mostly 38.3 µM), inactives show at the top dose activity change, negative = inhibition, most hits filed as inhibitors | 410,000 compounds, 1.6% hits; further: on the % scale 0 is the no-effect control and ±100 the full control effect; nearly all actives have a fitted effect of over 55% in size
#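 Seeding at 200 cells/uL, 12 h culture, 24 hr compound treatment, then luciferase reagent and a luminescence read; cells are HEK293 stably expressing a constitutively active GLP-1R plus cAMP-responsive luciferase.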
# HEK293 tox: cytotoxicity counter-screen for GLP-1 receptor inverse agonists. HEK293 cAMP-luciferase reporter cells, luminescence, 24 h. Potency, µM (highest dose often 38.3 µM), for inactives: at the highest dose activity change, negative = inhibition, hits mostly inhibitors. 410,000 compounds, 0.13% hits;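 further: loss of luciferase light is scored as toxicity; on the % scale 0 is the no-effect control and ±100 the full control effect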
#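 1536-well qHTS counterscreen of the MLSMR; 200 cells/uL, 12 h pre-incubation, 23 nL cpd, 24 h at 37 deg C 5% CO2, luciferase detection reagent, 12 min RT, luminescence. Inhibition = undesired.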
# GLP-1R agonist: activates the human GLP-1 receptor; P43220; HEK293 GLP-1R CRE-luciferase, luminescence, 4-6 h; cells express a hypersensitive GLP-1R form; Potency, µM (highest dose often 45.6 µM), for the others: at the top dose activation, actives largely listed as activators; 380,000 compounds, 0.007% hits; AID 624172; further: % of control where 0% means no effect
# * marks the source's active call; other numbers are inactive results; i = inactive; ? = inconclusive; nt = no result shown. In the library only some 1.8% were active in any assay of this set; here they are far more common. Unless noted, the call rests on the fitted dose curve; in most records, active means well fitted curve in the direction sought with a large enough effect; inconclusive means small, poorly fitted or top-dose-only effect, or another doubt; inactive means no such curve, though single readings can be large; an effect the other way counts as inactive or inconclusive. Potency means the concentration at half of the fitted maximal effect.
SMILES,Pin1 inhibitor,Tb PFK block,PGK inhibitor,GLP1R inv ag,HEK293 tox,GLP-1R agonist
COc1ccc(C2c3ccc(OCc4ccccc4)cc3Oc3ncn(CCN4CCOCC4)c(=N)c32)cc1OC (stereo not given),-1%,nt,nt,nt,nt,nt
COc1ccccc1C(=O)Nc1ccnn1C1CCN(Cc2cn(C)c3ccccc23)CC1,-4%,0%,-10%,11µM*,-28%,3%
Cc1cc2c(s1)c1cnn(Cc3ccc(C(F)(F)F)cc3)c(=O)c1n2C,-10%,nt,nt,nt,nt,nt
CCN1CCN(c2nc3c(S(=O)(=O)c4ccc(Br)cc4)nnn3c3ccsc23)CC1,0%,nt,i,20%,-1%,nt
Cc1ccsc1/C=C(\C(=O)c1ccc(OC(C)C)cc1)c1nc2ccccc2o1,61%,6%,-4%,4µM*,2%,9%
Cc1cc(N2CCOCC2)nc2ccc(NC(=O)CCC(=O)N3CCCCC3)cc12,3%,-7%,-7%,?,2%,-1%
CCO[C@@H](Cc1ccc(OCCc2ccc(OS(C)(=O)=O)cc2)cc1)C(=O)O,nt,nt,nt,nt,nt,7%
O=C(CN1CCN(C(c2ccccc2)c2ccccc2)CC1)N1N=CCC1c1ccccc1 (stereo not given),-1%,1%,3%,11µM*,-21%,9%
Cc1c(N=C/C=C2\N(C)c3ccccc3C2(C)C)c(=O)n(-c2ccccc2)n1C,4%,0%,-8%,?,2.2µM*,1%
Clc1ccc(Cn2c(-c3cccnc3Cl)nc3ccccc32)c(Cl)c1,16%,-4%,-7%,10µM*,-13%,5%
CC(=O)NC(CCC(N)=O)C(=O)O (stereo not given),nt,nt,nt,nt,nt,-1%
Cc1cccc(Cn2c(-c3cccc(Br)c3)nc3ccccc32)c1,23%,nt,-4%,10µM*,8%,nt
Cc1cccc(NC(=S)NCCc2ccccc2)n1,1%,2%,-3%,?,4µM*,16%
CCn1c(O)c(N=NC(=S)NCC2CCCO2)c2ccccc21 (stereo not given),-2%,2%,-5%,2.8µM*,?,7%
CC(C)c1ccc(CCNC(=O)c2ccc([N+](=O)[O-])cc2)cc1,-9%,-1%,-1%,3.5µM*,-16%,13%
COc1ccc(N2CCN(CCNC(=O)Nc3cccc(C)c3C)CC2)cc1,-8%,5%,i,5%,1%,1%
CCOc1ccccc1CNC(=O)C1CCN(C(=O)N2CC(CC)Oc3ccc(C)cc32)CC1 (stereo not given),-1%,nt,i,?,-10%,nt
CCOC(=O)Cc1ccc(NC(=O)c2ccccc2Br)cc1,1%,-1%,2%,?,-9%,17%
CCOC(=O)c1cc(-c2ccc(OC)cc2)n(CCC(=O)Nc2ccccc2OC)c1C,2%,nt,-11%,?,2%,nt
Cc1ccc(Cn2c(C3CCCN3c3nc(C)cs3)nc3cc(C(F)(F)F)ccc32)cc1 (stereo not given),20%,-3%,-3%,10µM*,-27%,0%
Cc1ccc([N+](=O)[O-])cc1NC(=O)CN(C1CCCCC1)S(=O)(=O)c1ccc(Cl)cc1,1%,-4%,3%,?,73%,-23%
CC1CCCCN1C(=O)CSc1nc2ccccc2nc1Cc1ccc(Cl)cc1 (stereo not given),0%,nt,-3%,5µM*,1%,nt
CCn1cc(CN2CCCC(C(=O)Nc3cccc(-c4cc5ccccc5[nH]4)c3)C2)c(C)n1 (stereo not given),-1%,2%,-4%,11µM*,?,1%
CC(C)N1Cc2ccc(Nc3nn4c(=O)c5ccccc5nc4s3)cc2C1,-1%,nt,nt,nt,nt,nt
O=C(CNc1ccc(Br)cc1)Nc1cccc(S(=O)(=O)N2CCCC2)c1,3%,-4%,2%,?,-19%,0%
SMILES,Pin1 inhibitor,Tb PFK block,PGK inhibitor,GLP1R inv ag,HEK293 tox,GLP-1R agonist
Clc1ccc2c(N/N=C/c3cccc(Br)c3)ccnc2c1,0%,0%,6%,13µM*,?,-3%
O=C(CCSc1ccccc1)Nc1nccs1,-3%,-5%,-4%,0%,5%,-14%
Cc1ccc(NC(=O)C2CCN(S(=O)(=O)c3cccs3)CC2)cc1C,14%,0%,-2%,8.9µM*,3%,-9%
CCOC(=O)c1c(NC(NC(=O)C(C)C)C(Cl)(Cl)Cl)sc2c1CCC2 (stereo not given),41%,7%,2%,5.6µM*,-3%,-4%
Clc1cccc(OCCn2ccnc2)c1,3%,27µM*,1%,-17%,-3%,0%
CCCCN(CC)CCCNC(=O)c1cc2c(=O)n(CC)c3ccccc3c2s1,8%,9%,0%,2.8µM*,38%,7%
COC(=O)C1=C(C)Nc2nnnn2C1c1ccccc1Cl (stereo not given),-5%,0%,-4%,-2%,-2%,2%
C=Cc1nc(Nc2cc(F)cc(F)c2)nc(NC2CCCC2)n1,0%,nt,nt,nt,nt,nt
COc1ccc(OCc2cccc(C(=O)Nc3ccc(CN4CCCCC4)cc3)c2)cc1,-1%,0%,-7%,?,?,-1%
O=C(COc1ccccc1-c1nnc(-c2ccccc2)o1)Nc1ccc(Br)cc1F,1%,nt,1%,-15%,-1%,nt
COc1cccc(N/C(SCc2ccccc2F)=C(/C#N)C(=O)NCc2cccs2)c1,-5%,0%,-5%,5µM*,23%,-4%
Cc1nn(C(=O)c2ccc(Br)cc2)c(C)c1S(=O)(=O)N1CCOCC1,-13%,nt,-2%,-1%,-8%,-3%
Cc1ccc(C2CC(=O)NC(SCc3ccccc3)=C2C#N)cc1 (stereo not given),9%,4%,i,8.9µM*,-7%,6%
O=C(Cc1ccccc1)Nc1sc2c(c1C(=O)Nc1ccc(Cl)cc1)CCOC2,55%,nt,nt,nt,nt,nt
COCCn1c(C)cc(O)c(C(c2ccccc2OC)N2CCN(c3ccccc3)CC2)c1=O (stereo not given),-7%,nt,-3%,-9%,-9%,nt
Cc1ccc(CNC(=O)Cc2coc3cc(C)cc(C)c23)cc1,10%,nt,i,8%,15%,nt
COC(=O)c1c(-c2ccc(F)cc2)csc1NC(=O)C1CCCO1 (stereo not given),-1%,3%,5%,-24%,-9%,27%
